Only some compounds are listed: those with a hit (about 21% of all), similar ones and a draw of the others.
Pf growth 96h: Primary qHTS for delayed death inhibitors of the malarial parasite plastid, 96 hour incubation. P. falciparum luciferase reporter growth, 96 h. Potency, µM (highest dose often 28.7 µM), inactives show at the highest dose activity change, negative = inhibition, hits mostly inhibitors. 320,000 tested, 6.9% active. AID 504834, 2011; also: potency is read from the fitted curve at half-maximal effect; % is scaled to controls: 0 for no effect and ±100 for the full control effect
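Two-generation exposure (96 h) targets delayed-death phenotype. Reporter parasites carrying integrated firefly luciferase, in red cells at 2% hematocrit and 0.05% parasitemia final, kept at 37 C, 5% CO2; luminescence loss indicates inhibition.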
Pf growth 48h: Primary qHTS for delayed death inhibitors of the malarial parasite plastid, 48 hour incubation; P. falciparum luciferase growth in erythrocytes, 48 h; Potency, µM (highest dose often 28.7 µM), inactives show at the highest dose activity change, negative = inhibition, hits mostly inhibitors; 310,000 tested, 5.9% active; also: potency is read from the fitted curve at half-maximal effect; % is scaled to controls: 0 for no effect and ±100 for the full control effect
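In quantitative HTS format, infected erythrocytes bearing luciferase-reporter parasites were treated for a single generation at 37 C. Luminescence after adding detection reagent served as the growth measure.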
Sm TGR inh: qHTS Assay for the Inhibitors of Schistosoma Mansoni Peroxiredoxins. Schistosoma mansoni thioredoxin glutathione reductase (TGR), Q962Y6. Potency, µM (series often up to 114 µM), for the others: at the highest dose activity change, negative = inhibition, most hits filed as inhibitors. 360,000 tested, 3% active. AID 485364, 2010. purified TGR, DTNB reduction, TNB absorbance 405 nm; also: potency is read from the fitted curve at half-maximal effect; % is scaled to controls: 0 for no effect and ±100 for the full control effect; nearly all actives have a fitted effect of over 60% in size
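First, TGR (20 nM dispensed) and NADPH were mixed with compound. Second, a 15 min room-temperature incubation followed. Third, further NADPH and then DTNB were added to start the reaction. Finally, TNB absorbance was monitored kinetically.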
CHX counter: Cycloheximide Counterscreen for Small Molecule Inhibitors of Shiga Toxin; cell reporter, cycloheximide protein synthesis inhibition counterscreen; max response, %; 300,000 tested, 12% active; AID 2314, 2010; in the data active = max response mostly above about 13%, no sharp cut-off; inactive = mostly below about 14%; also: read at 38.3 µM for the half of the compounds with a filed dose; 0% is about no effect
Shiga toxin inh: A qHTS for Small Molecule Inhibitors of Shiga Toxin; inhibition, % at 38.7 µM; Vero cells, Shiga toxin protein synthesis inhibition reporter; 290,000 tested, 9.2% active; in the data active = inhibition mostly above about 28%, no sharp cut-off; inactive = mostly below about 43%; also: 0% is about no effect
NS1 inh: qHTS Assay for Inhibitors of Influenza NS1 Protein Function; AID 2326, 2010; Potency, µM (top dose mostly 46.1 µM), without a hit: top-dose activity, positive = more growth; 270,000 tested, 0.4% active; calls by dose curve; also: potency is read from the fitted curve at half-maximal effect; actives are rising curves; nearly all actives have a fitted effect of over 50% in size
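Growth recovery, yeast-based: influenza A NS1 expressed in S. cerevisiae causes slow growth, and suppressors are detected by OD600. The parent strain without NS1 is used as positive control.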
Active calls of the source: *; i = inactive; ? = inconclusive; . = no result shown; [ ] = remark or other dose. Unless noted, calls follow the shape of the dose curve; as a rule, active = well fitted curve in the direction sought with a large enough effect; inconclusive = small, poorly fitted or top-dose-only effect, or another doubt; inactive = no such curve, though single readings can be large; an effect the other way counts as inactive or inconclusive.

SMILES	Pf growth 96h	Pf growth 48h	Sm TGR inh	CHX counter	Shiga toxin inh	NS1 inh
Cc1cc(N2C(=O)C(O)=C(C(=O)c3ccco3)C2c2ccccc2F)no1 (stereo unspecified)	?	8%	-12%	-1	13	14%
Clc1ccc(N2COC3c4cccc5cccc(c45)C32)cc1 (stereo unspecified)	-27%	?	-3%	13	49*	6%
CN1C(=O)c2ccc(NC(=O)c3ccc(Cl)cc3Cl)cc2C1=O	?	30%	16%	22*	14	-17%
COc1cc2c(cc1OC)C(C(=O)Nc1cc(OC)c(OC)c(OC)c1)C(c1cccnc1)N(C)C2=O (stereo unspecified)	?	?	3%	-1	25	.
Cc1csc(SC(C)C(=O)Nc2ccc3c(c2)OCCO3)n1 (stereo unspecified)	1%	15%	4%	29*	42	.
CS(=O)(=O)Nc1ccc(C(=O)NCCc2ccccc2)cc1	.	194%	4%	31*	69*	-6%
Cc1cc(C)n(-c2ccc(NN=C(C#N)C#N)cc2)n1	?	?	32µM*	14	18	-72%
Cc1ccc(C(=O)Nc2nnc(NC(=S)Nc3ccccc3)s2)cc1	32%	-23%	-11%	3	19	3%
O=C(CSc1nc2ccsc2c(=O)n1Cc1ccccc1F)NCc1ccccc1	.	.	-1%	.	.	.
CCOC(=O)N1CCC(NS(=O)(=O)c2cc3c(cc2Cl)NC(=O)CO3)CC1	0.21µM*	?	-16%	-3	-7	6%
Cc1ccc(CSc2nc3c(c(SCC(=O)O)n2)CCCC3)cc1	-9%	7%	0%	-3	-8	-64%
Cc1oc(-c2ccc(C(=O)NCc3ccc(N(C)C)cc3)cc2)nc1COc1ccccc1	.	.	-2%	.	.	.
O=[N+]([O-])c1ccccc1CNc1ccc(F)c(Cl)c1	-14%	32%	-6%	7	15	-16%
COc1cc(Cl)c(C)cc1NC(=O)c1sc2nc3n(c(=O)c2c1C)CCCCC3	.	.	8%	.	.	.
CCCNC(=O)Cn1nc(-c2ccc(C)cc2)c2cnc3ccc(CC)cc3c21	.	.	-11%	.	.	.
COc1ccc(OC)c(NC(=O)c2cc(-c3cc(C)cc(C)c3O)n[nH]2)c1	9.3µM*	.	1%	-3	26	-2%
O=C(Nc1nc2c(s1)CCCC2)c1ccc(S(=O)(=O)N2CCCc3ccccc32)cc1	10µM*	?	2%	10*	11	2%
Brc1ccc(-c2ncc(-c3ccccc3)cn2)cc1	?	.	-4%	46*	136*	5%
O=C(Nc1ccc2c(c1)OCCO2)C1CCN(S(=O)(=O)c2cccs2)CC1	5%	.	2%	24*	23	-7%
Brc1ccc(C2=CC(c3cccs3)n3ncnc3N2)cc1 (stereo unspecified)	-21%	?	22µM*	-2	-5	-40%
O=C(c1ccc(Cl)c(S(=O)(=O)N2CCCC2)c1)N1CCN(c2ncccn2)CC1	?	?	-2%	-3	-17	1%
OC(CCN1CCCCC1)(c1ccccc1)C1CCCCC1 (stereo unspecified)	.	.	0%	-2	22	7%
CC(=O)Nc1nonc1-c1nnc(SCC(=O)Nc2ccc(F)cc2F)n1-c1ccccc1	.	.	1%	.	.	.
N#C/C(=C\Nc1ccccn1)C(=O)C1CC1	.	.	.	.	.	0%
CCOC(=O)c1ccc(NC(=O)c2ccccc2)cc1	.	17%	9%	49*	81*	-73%
SMILES	Pf growth 96h	Pf growth 48h	Sm TGR inh	CHX counter	Shiga toxin inh	NS1 inh
CCN(CC)CCNC(=O)C1CCC(=O)N(c2ccc(OC)cc2)C1c1ccc(F)cc1 (stereo unspecified)	57%	7%	6%	-4	-3	1%
COc1ccc2c(N)c(C(=O)NN)[nH]c2c1	6%	7%	-8%	-3	20	2%
CN1CCN(C2=Cc3cc(Cl)ccc3Sc3cc(F)ccc32)CC1	?	4.7µM*	-4%	-7	-19	-34%
CC(=O)Nc1cccc(C(=O)OCc2csc(CC(=O)Nc3ccccc3C)n2)c1	?	9.3µM*	-14%	.	.	.
CN1C(=O)SC(Nc2cccc3ccccc23)C1=O (stereo unspecified)	85%	9%	0%	-1	-8	0%
O=C(Cc1ccccc1)N1CCN(C/C=C/c2ccccc2)CC1	3.3µM*	-32%	0%	1	-2	5%
Cc1ccc(CNC(=O)CCc2c(C)nc3c(-c4ccc(F)cc4)c(C)nn3c2C)cc1	.	.	2%	.	.	.
COC(=O)C1=C(C)N(CCc2ccc(OC)c(OC)c2)C(=O)/C1=C\N(C)C	.	?	7.9µM*	-4	-8	-5%
Cc1cc(C(F)(F)F)n(-c2nc(C(=O)NN)cs2)n1	7.4µM*	20%	16%	10	19	.
COc1cccc(S(=O)(=O)NCc2ccc(C(=O)Nc3cccc(Cl)c3)cc2)c1	9.3µM*	.	-2%	-3	-10	5%
COc1cccc(C(=O)O/N=C(\N)c2ccc([N+](=O)[O-])cc2)c1	39%	47%	1%	33*	76*	-18%
CCc1ccc(C(=O)Cc2cc3cccc(OC)c3oc2=O)cc1	68%	24%	-15%	28*	64*	-1%
Cc1[nH]c2ccccc2c1/C=C/c1nc2ccccc2c(=O)n1CCO	11%[1.15 µM]	9.3µM*	-3%	25*	49*	-10%
COc1ccc(C(=O)n2nc(-c3cccnc3)nc2NCc2ccccc2)cc1OC	.	.	10%	.	.	.
CC1CN(CC(=O)c2ccccc2Cl)CC(C)O1 (stereo unspecified)	54%	28%	45µM*	5	7	-36%
Cc1nc2ccccc2nc(C)c1=NOCc1ccc(C#N)cc1	?	16%	0%	29*	66*	1%
COCCNC(=O)C12CC3CC(CC(Cl)(C3)C1)C2	14%	-5%	9%	3	11	1%
CCN(CC)CCOC(=O)c1ccc(N/C=C(/C#N)c2nc(-c3cccc(OC)c3)cs2)cc1	0.47µM*	?	22%	3	1	-43%
Cn1c(=O)c2c(nc(NCc3ccccc3)n2Cc2ccc(F)cc2)n(C)c1=O	15µM*	?	-3%	-1	3	-74%
COC(=O)c1ccc(CNC(=O)C2CCC(=O)N(CCc3ccccc3)C2)cc1 (stereo unspecified)	?	0%	0%	0	-7	-15%
O=C(CCCN1C(=O)/C(=C/c2ccccc2Cl)SC1=S)N1CCCC1	9.3µM*	?	8%	-2	-1	-46%
CCN(c1ccc(NC(=O)c2cccc(S(=O)(=O)N3CCN(C)CC3)c2)cc1)C(C)C	-17%	12%	8.9µM*	1	-10	-35%
O=C1CN(C(=O)COc2ccc(Br)cc2Br)c2ccccc2N1	?	-28%	-15%	11	28	.
CCc1ccc(N2CCn3c2nc2c3c(=O)n(C/C=C/c3ccccc3)c(=O)n2C)cc1	.	.	7%	.	.	.
Cc1ccc(O)c(Nc2c3ccccc3nc3ccccc23)c1	22%	?	?	21*	33*	-53%

Assay outcomes as filed in PubChem.
